The values below come from PubChem BioAssay (NCI).

Structures are written as SMILES. The panel holds about 79,000 compounds, 15% with a hit somewhere; the sample as a whole holds those more often. A number with no mark means an inactive call. The source made the active and inactive calls. No stated cut-off is given here; in the data, active means growth inhibition above about 70%; inactive means the rest. Where a SMILES comes first, the peptide text is derived from it. [ ]: non-standard residue; d: D form. Phe(4-Cl) = N[CH](Cc1ccc(Cl)cc1)C(=O)O; 3Pal = N[CH](Cc1cccnc1)C(=O)O

Experiment [1] is described as follows: NCI Yeast Anticancer Drug Screen. Data for the rad50 strain (AID 155).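 Further: 0% = growth of vehicle-only cultures of the same strain.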 The conditions noted are these: S. cerevisiae rad50 strain growth inhibition, hits give high values. Put shortly:
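Inhibition values express reduced yeast growth in compound-treated cultures relative to vehicle-treated controls.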

A short description of experiment [2]: NCI Yeast Anticancer Drug Screen. Data for the mec2-1 strain (AID 157). The conditions noted are these: S. cerevisiae mec2-1 strain, hits give high values. Put shortly: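 Each compound was tested on mec2-1 yeast, a strain altered in DNA damage repair or cell cycle control. Growth inhibition is reported relative to vehicle.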
A short description of experiment [3]: NCI Yeast Anticancer Drug Screen. Data for the sgs1 mgt1 strain (AID 161).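 Further: 0% = growth of cultures given vehicle only.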 The note with it: S. cerevisiae sgs1 mgt1 strain, hits give high values. Put shortly:
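Genetically altered yeast, compound exposure, growth inhibition relative to vehicle.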

Experiment [4] in a line: NCI Yeast Anticancer Drug Screen. Data for the cln2 rad14 strain (AID 165).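 Further: 0% = growth equal to vehicle treated cultures.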 The conditions noted are these: S. cerevisiae cln2 rad14 strain, hits give high values. Put shortly: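 Test compounds were added to cln2 rad14 yeast cultures; inhibition of growth was then determined by comparison with vehicle treatment.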
A short description of experiment [5]: NCI Yeast Anticancer Drug Screen. Data for the bub3 strain (AID 167). The conditions noted are these: S. cerevisiae bub3 mutant strain, hits give high values. Put shortly: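 Steps: expose the mutant yeast strain to compound; grow alongside vehicle-treated cultures; measure growth; express inhibition against the vehicle cultures.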
A short description of experiment [6]: NCI Yeast Anticancer Drug Screen. Data for the mlh1 rad18 strain (AID 175). The note with it: S. cerevisiae mlh1 rad18 strain growth inhibition, hits give high values. In a few lines: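 Inhibition values reflect reduced growth of mutant yeast versus vehicle-treated controls following compound exposure; the mutations affect DNA damage repair.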
Setting [7] is: at 5.0 µM (retest, dose inferred, filed as 0.5).
Setting [8] is: at 50.0 µM (retest, dose inferred, filed as 5.0).

Consider `CP(=O)(c1ccccc1)c1ccccc1`, for which the growth inhibition in experiment [1] (setting [7]) is -20%; in experiment [1] (setting [8]), -17%; in experiment [1] (at 50.0 µM), 12.3%; in experiment [2] (setting [7]) it was -1%; in experiment [2] (setting [8]) it was 5%; in experiment [2] (at 50.0 µM), 13.2%. For the same compound, the growth inhibition in experiment [3] (setting [7]) was -21%; in experiment [3] (setting [8]) it was -14%; in experiment [3] (at 50.0 µM) it was 18.4%; in experiment [4] (setting [7]), 18%; in experiment [4] (setting [8]) it was -12%; in experiment [4] (at 50.0 µM) it was 6.05%. For the same compound, the growth inhibition in experiment [5] (setting [7]) was -22%; in experiment [5] (setting [8]), -20%; in experiment [5] (at 50.0 µM), 5.05%; in experiment [6] (setting [7]), -24%; in experiment [6] (setting [8]), -25%; in experiment [6] (at 50.0 µM) it was 41.8%.
Regarding `CCOC(=O)C(C(=O)O)(C(c1ccccc1)c1ccccc1)C(c1ccccc1)c1ccccc1`, the growth inhibition was 97% (active) in experiment [1] (setting [7]); 98% (active) in experiment [1] (setting [8]); 98.5% (active) in experiment [1] (at 50.0 µM); 100% (active) in experiment [2] (setting [7]); 100% (active) in experiment [2] (setting [8]); 99.5% (active) in experiment [2] (at 50.0 µM). Moreover, the growth inhibition in experiment [3] (setting [7]) is 98% (active); in experiment [3] (setting [8]), 99% (active); in experiment [3] (at 50.0 µM), 98.4% (active); in experiment [4] (setting [7]), 98% (active); in experiment [4] (setting [8]), 99% (active); in experiment [4] (at 50.0 µM) it was 98.9% (active). Moreover, the growth inhibition is 98% (active) in experiment [5] (setting [7]); 98% (active) in experiment [5] (setting [8]); 98.3% (active) in experiment [5] (at 50.0 µM); 99% (active) in experiment [6] (setting [7]); 99% (active) in experiment [6] (setting [8]); 99% (active) in experiment [6] (at 50.0 µM).
`Cc1cccc2c(C(=O)CBr)cc(-c3ccc(Cl)cc3)nc12`: the growth inhibition is 54% in experiment [1] (setting [7]); 91% (active) in experiment [1] (setting [8]); 95.7% (active) in experiment [1] (at 50.0 µM); 89% (active) in experiment [2] (setting [7]); 93% (active) in experiment [2] (setting [8]); 95.3% (active) in experiment [2] (at 50.0 µM). For the same compound, the growth inhibition in experiment [3] (setting [7]) was 96% (active); in experiment [3] (setting [8]), 91% (active); in experiment [3] (at 50.0 µM), 95.2% (active); in experiment [4] (setting [7]), 36%; in experiment [4] (setting [8]) it was 85% (active); in experiment [4] (at 50.0 µM), 85.8% (active). The growth inhibition was 74% (active) in experiment [5] (setting [7]); 92% (active) in experiment [5] (setting [8]); 95% (active) in experiment [5] (at 50.0 µM); 88% (active) in experiment [6] (setting [7]); 90% (active) in experiment [6] (setting [8]); 95.5% (active) in experiment [6] (at 50.0 µM).
In the case of `CCCCCCCCCCCCNC(=O)c1ccc[n+](Cc2ccc(Cl)c(Cl)c2)c1`, the growth inhibition in experiment [1] (setting [7]) is 99% (active); in experiment [1] (setting [8]) it was 98% (active); in experiment [1] (at 50.0 µM) it was 99% (active); in experiment [2] (setting [7]) it was 100% (active); in experiment [2] (setting [8]) it was 99% (active); in experiment [2] (at 50.0 µM), 99% (active). For the same compound, the growth inhibition in experiment [3] (setting [7]) is 99% (active); in experiment [3] (setting [8]), 98% (active); in experiment [3] (at 50.0 µM), 98.8% (active); in experiment [4] (setting [7]) it was 99% (active); in experiment [4] (setting [8]), 99% (active); in experiment [4] (at 50.0 µM), 98.2% (active). Further, the growth inhibition was 98% (active) in experiment [5] (setting [7]); 98% (active) in experiment [5] (setting [8]); 97.8% (active) in experiment [5] (at 50.0 µM); 99% (active) in experiment [6] (setting [7]); 99% (active) in experiment [6] (setting [8]); 98.7% (active) in experiment [6] (at 50.0 µM).
As to `CC(=O)N1c2ccccc2Sc2c1ccc1ccccc21`, the growth inhibition in experiment [1] (setting [7]) is 10%; in experiment [1] (setting [8]), 94% (active); in experiment [1] (at 50.0 µM), 96% (active); in experiment [2] (setting [7]) it was 5%; in experiment [2] (setting [8]), 95% (active); in experiment [2] (at 50.0 µM), 96.8% (active). Also, the growth inhibition in experiment [3] (setting [7]) is 11%; in experiment [3] (setting [8]) it was 94% (active); in experiment [3] (at 50.0 µM), 96.5% (active); in experiment [4] (setting [7]), 1%; in experiment [4] (setting [8]) it was 94% (active); in experiment [4] (at 50.0 µM) it was 95% (active). Besides, the growth inhibition in experiment [5] (setting [7]) was 6%; in experiment [5] (setting [8]) it was 93% (active); in experiment [5] (at 50.0 µM), 94.3% (active); in experiment [6] (setting [7]), 2%; in experiment [6] (setting [8]), 92% (active); in experiment [6] (at 50.0 µM) it was 96.7% (active).
On to `O=C(O)CCCCCCCCC(=O)CCl`, for which the growth inhibition in experiment [1] (setting [7]) was 9%; in experiment [1] (setting [8]) it was 97% (active); in experiment [1] (at 50.0 µM), 98.8% (active); in experiment [2] (setting [7]) it was 23%; in experiment [2] (setting [8]) it was 99% (active); in experiment [2] (at 50.0 µM), 99.5% (active). Besides, the growth inhibition in experiment [3] (setting [7]) was 29%; in experiment [3] (setting [8]), 98% (active); in experiment [3] (at 50.0 µM), 99% (active); in experiment [4] (setting [7]), 14%; in experiment [4] (setting [8]) it was 98% (active); in experiment [4] (at 50.0 µM), 97.5% (active). The growth inhibition in experiment [5] (setting [7]) was 48%; in experiment [5] (setting [8]) it was 98% (active); in experiment [5] (at 50.0 µM) it was 99.5% (active); in experiment [6] (setting [7]), 38%; in experiment [6] (setting [8]), 98% (active); in experiment [6] (at 50.0 µM) it was 99.2% (active).
For the compound `CC(=O)NC(Cc1ccc(Cl)cc1)C(=O)NC(Cc1ccc(Cl)cc1)C(=O)NC(Cc1cccnc1)C(=O)NC(CO)C(=O)NC(Cc1ccc(O)cc1)C(=O)NC(CCCN=C(N)N)C(=O)NC(CC(C)C)C(=O)NC(CCCN=C(N)N)C(=O)N1CCCC1C(=O)NC(C)C(=O)O` (stereo not given) (Ac-[Phe(4-Cl)][Phe(4-Cl)][3Pal]SYRLRPA-OH; configuration not given here), the growth inhibition in experiment [1] (setting [7]) is -20%; in experiment [1] (setting [8]), -8%; in experiment [1] (at 50.0 µM), 18.1%; in experiment [2] (setting [7]), -9%; in experiment [2] (setting [8]), -16%; in experiment [2] (at 50.0 µM), 17.9%. In addition, the growth inhibition in experiment [3] (setting [7]) is -14%; in experiment [3] (setting [8]), 0%; in experiment [3] (at 50.0 µM) it was 5.15%; in experiment [4] (setting [7]), -18%; in experiment [4] (setting [8]), -7%; in experiment [4] (at 50.0 µM) it was 9.9%. Also, the growth inhibition in experiment [5] (setting [7]) was -4%; in experiment [5] (setting [8]), 8%; in experiment [5] (at 50.0 µM) it was 16.7%; in experiment [6] (setting [7]), 29%; in experiment [6] (setting [8]), -22%; in experiment [6] (at 50.0 µM), 53.4%.
As to `OCc1c(-c2cccc3ccccc23)sc(-c2cccc3ccccc23)c1CO`, the growth inhibition was 59% in experiment [1] (setting [7]); 74% (active) in experiment [1] (setting [8]); 90% (active) in experiment [1] (at 50.0 µM); 20% in experiment [2] (setting [7]); 85% (active) in experiment [2] (setting [8]); 92.8% (active) in experiment [2] (at 50.0 µM). For the same compound, the growth inhibition is 44% in experiment [3] (setting [7]); 56% in experiment [3] (setting [8]); 86.8% (active) in experiment [3] (at 50.0 µM); 63% in experiment [4] (setting [7]); 81% (active) in experiment [4] (setting [8]); 86.6% (active) in experiment [4] (at 50.0 µM). The growth inhibition in experiment [5] (setting [7]) was 39%; in experiment [5] (setting [8]), 82% (active); in experiment [5] (at 50.0 µM), 86.5% (active); in experiment [6] (setting [7]), 65%; in experiment [6] (setting [8]), 70% (active); in experiment [6] (at 50.0 µM), 88.4% (active).
`C=CCN1/C(=C/C=C\c2sc3ccccc3[n+]2CC=C)Sc2ccccc21`: the growth inhibition in experiment [1] (setting [7]) was 60%; in experiment [1] (setting [8]) it was 98% (active); in experiment [1] (at 50.0 µM), 91.7% (active); in experiment [2] (setting [7]), 80% (active); in experiment [2] (setting [8]), 99% (active); in experiment [2] (at 50.0 µM), 93.6% (active). Besides, the growth inhibition is 95% (active) in experiment [3] (setting [7]); 99% (active) in experiment [3] (setting [8]); 93.7% (active) in experiment [3] (at 50.0 µM); 93% (active) in experiment [4] (setting [7]); 99% (active) in experiment [4] (setting [8]); 93.5% (active) in experiment [4] (at 50.0 µM). Moreover, the growth inhibition in experiment [5] (setting [7]) is 98% (active); in experiment [5] (setting [8]), 99% (active); in experiment [5] (at 50.0 µM) it was 92.2% (active); in experiment [6] (setting [7]) it was 90% (active); in experiment [6] (setting [8]), 98% (active); in experiment [6] (at 50.0 µM) it was 91.8% (active).
Consider `COC(=O)CCCC(=O)NC1=C(Nc2ccccc2)C(=O)c2ccccc2C1=O`, for which the growth inhibition in experiment [1] (setting [7]) was 27%; in experiment [1] (setting [8]), 72% (active); in experiment [1] (at 50.0 µM), 45.5%; in experiment [2] (setting [7]), 15%; in experiment [2] (setting [8]) it was 41%; in experiment [2] (at 50.0 µM), 14.5%. Besides, the growth inhibition in experiment [3] (setting [7]) was 22%; in experiment [3] (setting [8]) it was 50%; in experiment [3] (at 50.0 µM) it was 52.2%; in experiment [4] (setting [7]), 15%; in experiment [4] (setting [8]), 24%; in experiment [4] (at 50.0 µM) it was 38.6%. The growth inhibition in experiment [5] (setting [7]) was 33%; in experiment [5] (setting [8]) it was 67%; in experiment [5] (at 50.0 µM), 61%; in experiment [6] (setting [7]), 23%; in experiment [6] (setting [8]), 60%; in experiment [6] (at 50.0 µM), 16.3%.
